Most compounds without a hit are left out; they make up all but 27% or so of the library.
CYP2C9 inh: inhibitors of human CYP2C9; P11712; CYP2C9 Supersomes, luciferin-H conversion, luminescence; inhibition, % at 5 µM; 96,000 tested, 20% active;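 active means blocking of liver enzyme CYP2C9 beyond about 50% at 5 µM, limit read from the data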
Target sequence (P11712 whole entry, looked up): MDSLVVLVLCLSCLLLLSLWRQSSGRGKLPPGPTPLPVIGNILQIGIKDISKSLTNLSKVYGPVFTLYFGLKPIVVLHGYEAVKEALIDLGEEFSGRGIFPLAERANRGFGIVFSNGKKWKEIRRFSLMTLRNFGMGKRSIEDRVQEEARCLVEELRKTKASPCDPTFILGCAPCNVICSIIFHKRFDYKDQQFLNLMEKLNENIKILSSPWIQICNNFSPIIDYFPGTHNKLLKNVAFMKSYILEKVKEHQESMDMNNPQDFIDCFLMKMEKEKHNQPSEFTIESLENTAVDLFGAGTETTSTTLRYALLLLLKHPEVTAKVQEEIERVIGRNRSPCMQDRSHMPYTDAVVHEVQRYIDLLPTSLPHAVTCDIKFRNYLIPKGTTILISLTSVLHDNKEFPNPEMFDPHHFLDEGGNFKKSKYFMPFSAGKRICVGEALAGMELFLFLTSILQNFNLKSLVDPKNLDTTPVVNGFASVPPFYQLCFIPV
PTK2B oligo ant: antagonists of human Pyk2 oligomerization | Q14289 | Q293 cells, Pyk2 FERM NanoBiT luminescence; hits give low values | z-score (the deposit names both 25 µM and 10 µM) | 99,000 tested, 0.83% active;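 active means Z-score of -3 or lower, scaled per plate to the spread of control and sample wells; inactive means z-score above -3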;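 further: negative z-score means lost luminescence so less FERM oligomerization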
CYP2C19 inh: human CYP2C19 inhibition; AID 778; inhibition, % at 5 µM; 96,000 tested, 21% active; CYP2C19 Supersomes, luciferin-H EGE luminescence, 30 min;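 active means CYP2C19 inhibition above a set limit at 5 µM in the primary screen, cut at about 50% in these data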;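 further: plate controls were negative control wells for no effect and 2.5 mM tranylcypromine positive control for full effect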
CYP2C19 act: increases human CYP2C19 enzyme activity; P33261; recombinant CYP2C19, luciferin-H EGE luminescence; hits give high values; 0 = fully inhibited enzyme, 1 = untreated enzyme; activation factor at 5 µM; 96,000 tested, under 10 active; AID 1025;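 active means activation factor of at least 2 at 5 µM in the primary screen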;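 further: 0 = wells with 2.5 mM tranylcypromine and 1 = vehicle-only wells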
Cav3 T inh: human Cav3.2 channel inhibition, primary screen; O95180; Cav3.2-expressing cells, Fluo-4 calcium fluorescence FDSS; hits give low values; B-score at 10 µM; 100,000 tested, 4% active;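 active means single-dose well whose peak fluorescence ratio is a statistical outlier from its plate by either plate-standardised score or position-corrected B-score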
CYP2C9 act: activators of human CYP2C9 | 96,000 tested, 1.4% active | recombinant CYP2C9, luciferin-H conversion, luminescence; hits give high values; factor 1 = untreated enzyme, 0 = blocked | P11712 | AID 1024 | activation factor at 5 µM;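 active means activation factor of 2 or more for CYP2C9 at a 5 µM dose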;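 further: 0 = sulfaphenazole-blocked wells and 1 = vehicle-only wells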
An asterisk follows results filed as active; . = not tested or not shown.

SMILES	CYP2C9 inh	PTK2B oligo ant	CYP2C19 inh	CYP2C19 act	Cav3 T inh	CYP2C9 act
CN(CCOc1ccc(-c2ccn(S(=O)(=O)c3ccc(Cl)cc3)n2)cc1)c1ccccn1	31	1.1	12	0.9	-4.7*	0.7
OC(Cn1cncn1)(Cn1cncn1)c1ccc(F)cc1F	.	.	.	.	0.54	.
O=C(CC1Oc2ccccc2NC1=O)NC1CC1 (stereo not drawn)	-24	.	14	0.9	.	1.2
COc1ccc(C(=O)Nc2ccc(S(=O)(=O)N3CCc4ccccc43)cc2)cc1	.	-3.1*	.	.	-3.6	.
CCC1(O)c2ccccc2-c2ncccc21 (stereo not drawn)	-4	0.77	5	1	-0.089	1
CN(C)S(=O)(=O)c1ccc2nnn(OCC(=O)NC34CC5CC(CC(C5)C3)C4)c2c1	.	0.08	.	.	.	.
Cc1ccc(CSc2nnc(-c3ccco3)n2N)cc1	-19	1.1	8	0.9	0.55	1.2
CCCC(=O)Nc1cccc(Oc2nc(C)cc(C)c2C#N)c1	24	-1	26	0.7	-0.034	0.8
O=C(COC(=O)Cn1cnc2ccccc21)NCCc1ccc(Cl)cc1	19	0.08	28	0.7	0.0091	0.8
C=CCn1c(SC(C)C(=O)NCc2ccc3c(c2)OCO3)nc2scc(-c3ccccc3)c2c1=O (stereo not drawn)	80*	-1.2	76*	0.2	-2.2	0.2
CCN(CC)CCOc1c(Br)ccc2c1sc1nc3n(c(=O)c12)CCC3	15	-0.42	84*	0.2	1.2	0.8
COc1ccc(C(=S)N2CCN(C)CC2)cc1Br	-247	1.4	51*	0.5	0.72	3.5*
Cc1c(Cl)cccc1NC(=O)C1NC(=O)CC1c1ccccc1 (stereo not drawn)	46	.	81*	0.2	.	0.5
Cc1cc(NC(=O)c2cc3ncc(Br)cn3n2)no1	17	0.15	-8	1.1	0.77	0.8
CCOC(=O)c1ccc(-n2cncn2)nc1	4	0.16	42	0.6	0.1	1
CCOC(=O)CC(=O)CSc1nnc2sc3ccccc3n12	-132	0.41	9	0.9	-0.3	2.3*
Cc1ccc(C)c(Cn2nnc3c(=O)[nH]c(C4CCCN(C(=O)CC(C)C)C4)nc32)c1 (stereo not drawn)	79*	-1	61*	0.4	-0.94	0.2
O=C(CCn1c(=O)[nH]c2ccsc2c1=O)NCCc1ccc(Cl)cc1	36	-0.3	70*	0.3	-0.74	0.6
CCCCC(C)(O)C/C=C/[C@H]1[C@H](O)CC(=O)[C@@H]1CCCCCCC(=O)OC (stereo partly drawn)	.	.	.	.	0.82	.
CCC1(c2ccc(F)cc2)NC(=O)N(CC(=O)N2CCOCC2)C1=O (stereo not drawn)	-7	0.82	-2	1	0.068	1.1
COc1ccc(N2CCC(CNC(=O)Nc3cccc(OC)c3)C2)cc1 (stereo not drawn)	76*	0.67	40	0.6	-3.3	0.2
COc1cc(C)nc(Oc2ccc(=O)n(C)n2)n1	10	-0.2	-5	1.1	0.58	0.9
Cc1ccc(C(=O)CSc2nnc(COc3ccc(C#N)cc3)n2-c2ccccc2)cc1	.	0.36	.	.	-0.15	.
COc1ccc(-c2nc(-c3ccc(Br)o3)no2)cc1OC	41	.	-9	1.1	-0.56	0.6
CCOc1ccc(NC(=O)CCN2CCN(S(=O)(=O)c3cc(Cl)ccc3OC)CC2)cc1	68*	0.67	96*	0	-1.3	0.3
SMILES	CYP2C9 inh	PTK2B oligo ant	CYP2C19 inh	CYP2C19 act	Cav3 T inh	CYP2C9 act
COc1cc2c(cc1OC)-c1cc(N3CCCc4ccccc43)nc(=O)n1CC2	69*	1.2	60*	0.4	0.64	0.3
CC1CCCC(NC(=O)Cn2cc3c(n2)CCCCC3)C1C (stereo not drawn)	-45	.	-1	1	-2.1	1.4
CCN1CCN(C2=NC(=O)/C(=C/c3ccc(C)o3)S2)CC1	-48	0.4	-2	1	-0.0065	1.5
C=CCNC(=O)c1onc(CSc2ccc(OC)cc2)c1C(=O)O	52*	.	-3	1	1.1	0.5
O=C(NCCCO)c1ccc2[nH]c3ccccc3c2c1	32	-0.33	64*	0.4	0.17	0.7
COc1cccc(CNC(=O)CCNS(=O)(=O)c2cccs2)c1	6	0.26	90*	0.1	1.6	0.9

Source: PubChem
